# Reference: PubChem BioAssay
# Unmarked numbers belong to inactive results. The rule behind the calls is not given here.
# Molecular target: Pantothenate synthetase (Mycobacterium tuberculosis (strain ATCC 25618 / H37Rv)) (UniProt P9WIL5)
# Assay: Coupled enzyme confirmation of inhibitors against recombinant Mtb PanC (AID 375);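 note: 0% = full reaction with vehicle and 100% = no enzyme background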
# Settings: coupled enzyme assay; at 10 µM, stronger effect = higher value
# Pantothenate synthetase (Mycobacterium tuberculosis (strain ATCC 25618 / H37Rv)), sequence (P9WIL5 whole entry, looked up): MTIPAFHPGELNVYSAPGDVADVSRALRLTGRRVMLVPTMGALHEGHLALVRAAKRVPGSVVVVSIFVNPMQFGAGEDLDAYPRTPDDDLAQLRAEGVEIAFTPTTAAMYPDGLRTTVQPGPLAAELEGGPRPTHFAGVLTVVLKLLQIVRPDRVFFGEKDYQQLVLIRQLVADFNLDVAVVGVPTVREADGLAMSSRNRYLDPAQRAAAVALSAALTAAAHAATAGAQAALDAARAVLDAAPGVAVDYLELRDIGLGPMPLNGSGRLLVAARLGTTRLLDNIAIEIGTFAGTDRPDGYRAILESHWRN
row,Structure (SMILES),inhibition [%]
1,COc1ccc(-c2cc(C(F)(F)F)nc(N3CCN(c4ccc(F)cc4)CC3)n2)cc1OC,0
2,CC(C)Cc1cc(C(=O)Nc2c(F)cc(F)cc2Br)no1,0
3,CCC(C)n1ncn(-c2ccc(N3CCN(c4ccc(OCC5COC(Cn6cncn6)(c6ccc(Cl)cc6Cl)O5)cc4)CC3)cc2)c1=O (stereo not given),8
4,CC1Cc2ccccc2N1C(=O)COC(=O)Cn1nnc(-c2ccccc2)n1 (stereo not given),13
5,OC(CCN1CCCCC1)(c1ccccc1)C1CCCCC1 (stereo not given),0
6,CCn1c(SCC(=O)N2CCCc3ccccc32)nnc1-c1cccs1,0
7,Cc1ccc(OCc2nnc(SCC(=O)N3CCOCC3)n2C)cc1,0
8,OC1C[N+]2(CCCCC2)C1,0
9,COc1ccc(-c2nnn(CC(=O)c3ccc4c(c3)OCCO4)n2)cc1OC,0
10,COC(=O)c1cc(Br)ccc1-c1ccc(/C=N/n2nnnc2N)o1,7
11,Cc1nc2ccccc2c2oc(C(=O)NCCN3CCCCC3C)cc12 (stereo not given),0
12,CCCC1(C(=O)OCC)NC(c2ccc(N(C)C)cc2)C2C(=O)N(c3ccccc3)C(=O)C21 (stereo not given),0
13,Cc1ccc(-n2c(SCC3CCCCO3)nnc2-c2ccco2)cc1 (stereo not given),6
14,COc1ccc(C2CC(=O)c3c(C)nc(N4CCN(c5ccccc5)CC4)nc3C2)cc1 (stereo not given),0
15,COC(=O)c1[nH]c2ccccc2c1NS(=O)(=O)c1ccc(OC)cc1OC,3
16,CCOC(=O)c1ccc2nc(C)c3c(c2c1)OC(C)C3 (stereo not given),0
17,O=C(NCc1ccco1)C1CCN(c2ccc(N3CCOCC3)nn2)CC1,0
18,C=CCSc1nc(N)c(C(=O)Nc2ccccc2C)cc1C(N)=O,0
19,O=C(CN(Cc1ccco1)C(=O)c1cc(=O)[nH]c2ccccc12)Nc1ccccc1Br,0
20,O=C(NCCN1CCOCC1)C1CCC(=O)N1Cc1ccccc1Cl (stereo not given),0

row,Structure (SMILES),inhibition [%]
1,CCc1nnc(NC(=O)C2CCN(c3nccc(C)n3)CC2)s1,8
2,O=c1c2ccccc2nc(SCc2nnc(-c3ccccc3Br)o2)n1-c1ccccc1,0
3,O=C(CSc1nnc(CNC(=O)c2c(F)cccc2Cl)o1)c1ccccc1,0
4,COc1ccc(N(CC(=O)N2CCCCC2)S(=O)(=O)c2ccccc2)c(OC)c1,0
5,Cc1ccc2[nH]c(=O)c(CN(Cc3ccc4c(c3)OCO4)Cc3nnnn3Cc3ccco3)cc2c1,0
6,CCCOc1ccc(C2c3c(oc4ccccc4c3=O)C(=O)N2CCCN2CCOCC2)cc1 (stereo not given),4
7,COC(=O)/C=c1/s/c(=C(/C#N)C(=O)N2CCOCC2)n(-c2ccccc2)c1=O,4
8,CCOC(=O)N1CCN(c2cc(=O)n(-c3cccc(Br)c3)c(=O)[nH]2)CC1,0
9,CC(=O)Nc1c(C(=O)C2CC2)oc2ccccc12,3
10,Cc1ccc(-n2c3c(cc(C(=O)NCCCN4CCOCC4)c2=O)C(=O)CC(C)(C)C3)cc1,0
11,O=C(CC(=O)c1cc(Cl)ccc1O)c1ccccc1,0
12,COC(=O)c1cc2ccsc2n1CC(=O)Nc1cc(C)cc(C)c1,0
13,CCC(C)(C)n1nnnc1C(c1cc2cc(OC)ccc2[nH]c1=O)N1CCc2ccccc21 (stereo not given),0
14,CC1=C(C)[N+](=O)C2CCCCC2N1[O-] (stereo not given),3
15,CCOC(=O)c1c(NC(=O)Cn2c(=O)oc3ccccc32)oc(C)c1C(C)=O,0
16,O=C(NS(=O)(=O)c1ccc(NC(=O)C2CCCO2)cc1)c1ccccc1 (stereo not given),0
17,Cc1cc(N2C(=O)C(O)=C(C(=O)c3ccc(C)o3)C2c2cccs2)no1 (stereo not given),0
18,N#C[C@@H]1[C@@H]2C(=O)N(c3ccc4c(c3)OCCO4)C(=O)[C@@H]2C2c3ccccc3C=CN21 (stereo not given in full),2
19,CCOC(=O)C1=C(C)Nc2nnnn2C1c1ccc(OC)c(Br)c1 (stereo not given),1
20,Cc1occc1C(=O)Nc1ccc(S(=O)(=O)N2CCN(C)CC2)cc1,0
